Measurements taken from PubChem BioAssay (NCATS).
Results filed as inconclusive are left out. Calls of active or inactive are those of the source. Unless noted, calls follow the shape of the dose curve; as a rule, active = well fitted curve in either direction with a large enough effect (not every such curve was filed as active); inconclusive = small, poorly fitted or top-dose-only effect, or another doubt; inactive = flat fitted curve, though single readings scatter.

Key:
[1] = AP1 Signaling Pathway (AID 357); conditions: ME-180 AP-1-bla reporter, EGF-induced, beta-lactamase ratio, 5 h; at 17.2 µM (top of the series) unless noted; also: % is scaled to controls: 0 for no effect and ±100 for the full control effect
Outline: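 AP-1-bla ME-180 cells with beta-lactamase reporter under AP-1 response element, stimulated with EC50 EGF; compounds titrated, 5 hours at 37 degrees Celsius. CCF4 read at 460/530 nm ratio; positive and negative modulators judged by AC50.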

[2] = NFAT Signaling Pathway (AID 444); conditions: Jurkat NFAT-bla M1, carbachol, beta-lactamase ratio, 5 h; at 17.2 µM (top of the series) unless noted;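 also: carbachol stimulus at about its EC50 of 1 µM final; % is scaled to controls: 0 for no effect and ±100 for the full control effect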
Outline: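 Jurkat cells with NFAT-driven β-lactamase reporter and co-expressed M1 receptor, stimulated with carbachol (final 1 uM, ~EC50), compound titration, 5 h at 37 °C. CCF4 loaded 1 h at RT; 460/530 nm ratio gave %activity and AC50.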

[3] = Stat Signaling Pathway (AID 446); conditions: ME-180 SIE beta-lactamase reporter, IL-6 stimulated, 5 h; at 17.2 µM (top of the series) unless noted;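 also: ME-180 cervical cancer cells given 40 pM IL-6 alongside compound; SIE-controlled beta-lactamase reporter measured as 460/530 nm FRET emission ratio; % is scaled to controls: 0 for no effect and ±100 for the full control effect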
Outline: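 ME-180 SIE-bla cells; overnight plating; cpd + IL-6 40 pM, 5 h, 37 C; LiveBLAzer 2.5 h RT; 460/530 nm emission ratio. Normalized to 300 pM IL-6 and 125 nM JAK inhibitor controls.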

[4] = molecular target: Glucocorticoid receptor (Homo sapiens) (UniProt P04150); assay: GR-GFP Redistribution (AID 450;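 active = compounds whose dose series gives a full or clear partial fitted curve of increased nuclear translocation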; also: potency is read from the fitted curve at half-maximal effect)
[5] = molecular target: Glucocorticoid receptor (Homo sapiens) (UniProt P04150); assay: GR-EFC Redistribution (AID 451; calls by dose curve; also: potency is read from the fitted curve at half-maximal effect); conditions: CHO-K1 GR-EFC translocation, beta-gal luminescence, 2 h
Outline: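 CHO-K1 cells expressing nuclear EA and GR-ED fragments of b-gal; compounds titrated up to 46 uM final, 2 h at 37 C. GR nuclear translocation read as complemented b-gal luminescence after 1 h RT detection.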

[6] = molecular target: Mitogen-activated protein kinase 10 (Mus musculus) (UniProt Q61831); assay: JNK3 AlphaScreen Assay (AID 530);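 also: kinase came from lysate of stimulated human HepG2 cells; signal reports phosphorylation of biotinylated GST-cJun 1-79 at Ser73 with 10 µM ATP; % is scaled to controls: 0 for no effect and ±100 for the full control effect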
Outline: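 qHTS format: compounds tested as titrations against IL-1beta/TNF-alpha-activated HepG2 lysate JNK3 with biotin-GST-cJun substrate and 10 uM ATP at room temperature. Loss of anti-phospho-cJun AlphaScreen signal indicates inhibition.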

[7] = molecular target: 3',5'-cyclic-AMP phosphodiesterase 4B (Homo sapiens) (UniProt Q07343); assay: qHTS Assay for Inhibitors of PDE-IV (AID 607; active = well fitted activation curve with a large enough effect in the main read-out, with a control signal flat, not every such curve was filed as active; also: % of control where 0% means no effect)
Outline: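 ACTOne HEK293 cells carry a modified cAMP-gated CNG channel and express endogenous PDE4; plated 1000 cells/well, compounds up to 22.9 uM final. Membrane-potential dye fluorescence (ex 535/em 590) was read; parental cells received 10 uM forskolin + 100 uM RO 20-1724.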

[8] = molecular target: Guanine nucleotide-binding protein G(i) subunit alpha-1 (Homo sapiens) (UniProt P63096); assay: qHTS Assay for Inhibitors of RGS12 GoLoco Motif Activity (Green Fluorophore) (AID 879; active = well fitted curve in the direction sought with a large enough effect; an effect the other way counts as inactive or inconclusive;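 also: 0% = labeled peptide with Gαi1 and full inhibition = labeled peptide alone without protein; negative values mean loss of peptide binding seen as reduced polarization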)
Outline: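 Fluorescence polarization assay: 50 nM Gαi1 with 10 nM FITC-labeled RGS12 GoLoco peptide in 10 mM Tris pH 7.5, 150 mM NaCl, 0.1 mM GDP, 0.05% NP40, 10 min at room temperature with compound.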

[9] = qHTS Assay for Identification of Small Molecule Agonists for Thrombopoietin (TPO) Signaling Pathway (AID 917; active = well fitted curve in the direction sought with a large enough effect; an effect the other way counts as inactive or inconclusive; also: % is scaled to controls: 0 for no effect and ±100 for the full control effect)
Outline: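 Murine Ba/F3 cells expressing human TPO receptor and GPIIb-promoter luciferase, IL-3-starved overnight, given compound plus TPO at 26 pM (EC50). After 24 h at 37 C, 5% CO2, luminescence read.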

[10] = molecular target: Pyruvate kinase (Leishmania mexicana) (UniProt Q27686); assay: qHTS Validation Assay for Inhibitors of Leishmania Mexicana Pyruvate Kinase (AID 945; active = well fitted curve in the direction sought with a large enough effect; an effect the other way counts as inactive or inconclusive;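 also: 0% = DMSO only neutral control wells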)
Outline: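 Eight-point qHTS titrations; enzyme 0.2 nM LmPYK (E451W mutant); substrates 0.5 mM PEP, 0.1 mM ADP; 7 mM MgCl2; 1 h room temperature; PKLight luminescence normalized to neutral control.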

[11] = molecular target: Pyruvate kinase PKM (Homo sapiens) (UniProt P14618); assay: qHTS Assay for Activators of Human Muscle Pyruvate Kinase (AID 954; active = well fitted curve in the direction sought with a large enough effect, not every such curve was filed as active;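 also: 0% = uninhibited enzyme and -100% = no enzyme or full thiadiazolimine inhibition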)
Outline: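 Luminescence from a luciferase ATP-detection/stop reagent reported PKM2 activity. Reactions contained 0.1 nM purified human enzyme, 0.5 mM PEP, 0.1 mM ADP and 7 mM MgCl2 at pH 7.2, run 1 h at RT.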

[12] = molecular target: Alpha-galactosidase A (Homo sapiens) (UniProt P06280); assay: Counterscreen for Glucocerebrosidase Inhibitors: qHTS Assay for Human alpha-Galactosidase at pH 4.5 (AID 992; active = well fitted curve in the direction sought with a large enough effect; an effect the other way counts as inactive or inconclusive; also: 0% is about no effect)
Outline: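 Enzyme at 2 nM final was combined with compound (0.7 nM to 77 uM) and 80 uM 4-methylumbelliferyl alpha-D-galactopyranoside in 50 mM citric acid, 0.005% Tween-20, pH 4.5. After 20 min at room temperature, fluorescence was read (Ex 365/Em 440 nm); AC50 came from Hill fits.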

[13] = molecular target: alpha-glucosidase (Oryza sativa, rice) (UniProt Q653V4); assay: Counterscreen for Glucocerebrosidase Inhibitors: qHTS Assay for Rice alpha-Glucosidase at pH 5.0 (AID 997; active = well fitted curve in the direction sought with a large enough effect; an effect the other way counts as inactive or inconclusive;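 also: 0% = full activity with enzyme and -100% = basal without enzyme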)
Outline: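 Rice alpha-glucosidase (4 nM final) with 400 uM 4-methylumbelliferyl-alpha-D-glucopyranoside in citrate buffer pH 5.0, 20 min at room temperature, stopped at pH 10; fluorescence 365/440 nm, compounds 0.7 nM–77 uM, AC50 from Hill fits.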

[14] = molecular target: Muscarinic acetylcholine receptor M1 (Rattus norvegicus) (UniProt P08482); assay: qHTS Assay for Antagonists of Acetylcholine Muscarinic M1 Receptor: Kinetic Measurement of Intracellular Calcium Response (AID 943; active = well fitted curve in the direction sought with a large enough effect; an effect the other way counts as inactive or inconclusive;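 also: Fluo-4 calcium signal as peak divided by basal fluorescence over 4 min; nearly all actives have a fitted effect of over 75% in size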)
Outline: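 CHO cells stably expressing rat M1 were loaded with no-wash Fluo-4 dye for 1 h at 37C, pre-incubated 10 min with compound, then challenged with EC80 carbachol (100 nM final); kinetic calcium read 4 min, peak/basal ratio.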

[15] = molecular target: Muscarinic acetylcholine receptor M1 (Rattus norvegicus) (UniProt P08482); assay: qHTS Assay for Antagonists of Acetylcholine Muscarinic M1 Receptor: Measurement of IP-One Response (AID 944; active = well fitted curve in the direction sought with a large enough effect; an effect the other way counts as inactive or inconclusive; also: nearly all actives have a fitted effect of over 75% in size)
Outline: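 CHO cells expressing rat M1 receptor, recovered overnight, were pre-incubated 10 min with compound, then stimulated 30 min with carbachol at EC80 (200 nM) in LiCl-containing buffer, pH 7.4. IP1 accumulation was read by HTRF (620/665 nm).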

[16] = qHTS Assay for Identification of Small Molecule Antagonists for NFkB Signaling Pathway (AID 895; active = well fitted inhibition curve with a large enough effect in the signal ratio, with a control signal flat, not every such curve was filed as active; the % refers to the signal ratio; also: % is scaled to controls: 0 for no effect and ±100 for the full control effect)
Outline: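 ME-180 NFkB-bla cells (beta-lactamase under NFkB response element), plated overnight, treated with compound then 10 pM TNF alpha (about EC50) for 5 hrs at 37 C. LiveBLAzer FRET read at 460/530 nm emission, 405 nm excitation.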

Chain of Alpha-galactosidase A (Homo sapiens) (P06280 whole entry, looked up): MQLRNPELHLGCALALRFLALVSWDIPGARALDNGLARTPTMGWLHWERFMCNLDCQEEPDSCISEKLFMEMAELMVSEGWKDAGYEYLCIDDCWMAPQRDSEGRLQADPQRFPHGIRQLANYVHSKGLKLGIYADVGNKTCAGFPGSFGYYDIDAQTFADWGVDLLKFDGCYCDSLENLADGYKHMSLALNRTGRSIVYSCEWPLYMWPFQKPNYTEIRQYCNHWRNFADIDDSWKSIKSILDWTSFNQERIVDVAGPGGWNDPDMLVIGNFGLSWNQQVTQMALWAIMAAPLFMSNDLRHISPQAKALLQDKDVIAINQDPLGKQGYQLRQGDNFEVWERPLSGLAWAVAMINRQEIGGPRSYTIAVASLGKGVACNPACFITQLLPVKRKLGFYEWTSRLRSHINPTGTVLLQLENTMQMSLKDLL
Chain of Guanine nucleotide-binding protein G(i) subunit alpha-1 (Homo sapiens) (P63096 whole entry, looked up): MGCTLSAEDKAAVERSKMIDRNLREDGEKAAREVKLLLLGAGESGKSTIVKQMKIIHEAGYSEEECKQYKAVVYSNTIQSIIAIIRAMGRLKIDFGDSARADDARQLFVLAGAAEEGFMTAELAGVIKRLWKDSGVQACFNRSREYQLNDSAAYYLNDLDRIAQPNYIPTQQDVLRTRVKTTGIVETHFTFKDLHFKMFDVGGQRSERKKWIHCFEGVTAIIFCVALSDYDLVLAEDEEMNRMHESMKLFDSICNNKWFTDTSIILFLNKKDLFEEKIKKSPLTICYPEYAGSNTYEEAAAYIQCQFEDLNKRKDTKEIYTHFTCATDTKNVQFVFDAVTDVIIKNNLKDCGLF
Chain of 3',5'-cyclic-AMP phosphodiesterase 4B (Homo sapiens) (Q07343 whole entry, looked up): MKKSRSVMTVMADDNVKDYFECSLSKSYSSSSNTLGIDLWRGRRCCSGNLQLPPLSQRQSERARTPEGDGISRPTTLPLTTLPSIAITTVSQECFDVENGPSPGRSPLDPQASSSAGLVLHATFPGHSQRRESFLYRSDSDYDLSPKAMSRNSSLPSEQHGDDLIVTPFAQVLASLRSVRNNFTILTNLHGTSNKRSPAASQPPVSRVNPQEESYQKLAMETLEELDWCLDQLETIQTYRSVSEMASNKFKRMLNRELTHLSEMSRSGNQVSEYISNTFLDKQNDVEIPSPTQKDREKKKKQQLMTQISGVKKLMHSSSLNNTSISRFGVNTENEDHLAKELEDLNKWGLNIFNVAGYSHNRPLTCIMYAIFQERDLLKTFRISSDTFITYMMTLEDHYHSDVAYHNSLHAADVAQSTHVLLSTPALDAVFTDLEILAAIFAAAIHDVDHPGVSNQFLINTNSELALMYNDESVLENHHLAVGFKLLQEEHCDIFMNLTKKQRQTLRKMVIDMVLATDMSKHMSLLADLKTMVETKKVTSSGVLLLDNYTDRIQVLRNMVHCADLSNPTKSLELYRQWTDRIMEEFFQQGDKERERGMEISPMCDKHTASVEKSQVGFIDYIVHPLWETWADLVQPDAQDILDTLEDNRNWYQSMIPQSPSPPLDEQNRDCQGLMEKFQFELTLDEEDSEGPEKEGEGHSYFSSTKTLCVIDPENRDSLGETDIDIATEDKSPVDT
Chain of Muscarinic acetylcholine receptor M1 (Rattus norvegicus) (P08482 whole entry, looked up): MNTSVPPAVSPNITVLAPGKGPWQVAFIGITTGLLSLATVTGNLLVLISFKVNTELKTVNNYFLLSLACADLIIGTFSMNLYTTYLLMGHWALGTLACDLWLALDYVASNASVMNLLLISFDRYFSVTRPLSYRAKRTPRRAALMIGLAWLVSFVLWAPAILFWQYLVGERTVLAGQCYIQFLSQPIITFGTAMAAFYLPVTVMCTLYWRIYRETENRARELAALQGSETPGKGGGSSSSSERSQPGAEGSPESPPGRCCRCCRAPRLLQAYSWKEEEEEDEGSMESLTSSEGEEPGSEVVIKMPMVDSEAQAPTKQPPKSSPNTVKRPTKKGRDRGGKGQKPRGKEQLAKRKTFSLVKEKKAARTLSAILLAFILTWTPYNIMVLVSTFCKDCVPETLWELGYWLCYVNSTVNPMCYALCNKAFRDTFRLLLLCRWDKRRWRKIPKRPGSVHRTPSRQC
Chain of Pyruvate kinase PKM (Homo sapiens) (P14618 whole entry, looked up): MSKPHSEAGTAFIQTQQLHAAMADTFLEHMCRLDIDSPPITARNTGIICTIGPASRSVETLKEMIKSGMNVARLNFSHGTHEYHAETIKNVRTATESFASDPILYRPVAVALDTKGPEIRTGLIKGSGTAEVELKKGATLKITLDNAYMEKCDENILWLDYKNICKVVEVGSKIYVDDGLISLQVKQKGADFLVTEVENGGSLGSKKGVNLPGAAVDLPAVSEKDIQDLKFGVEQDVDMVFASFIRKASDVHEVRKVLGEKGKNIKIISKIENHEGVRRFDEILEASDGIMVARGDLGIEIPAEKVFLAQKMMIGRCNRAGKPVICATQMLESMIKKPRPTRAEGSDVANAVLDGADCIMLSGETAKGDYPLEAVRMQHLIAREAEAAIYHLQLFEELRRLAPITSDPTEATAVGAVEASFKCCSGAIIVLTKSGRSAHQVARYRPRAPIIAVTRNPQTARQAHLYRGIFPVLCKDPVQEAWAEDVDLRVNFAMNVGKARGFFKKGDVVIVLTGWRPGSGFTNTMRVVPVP
Chain of Glucocorticoid receptor (Homo sapiens) (P04150 whole entry, looked up, the tested form may be a part): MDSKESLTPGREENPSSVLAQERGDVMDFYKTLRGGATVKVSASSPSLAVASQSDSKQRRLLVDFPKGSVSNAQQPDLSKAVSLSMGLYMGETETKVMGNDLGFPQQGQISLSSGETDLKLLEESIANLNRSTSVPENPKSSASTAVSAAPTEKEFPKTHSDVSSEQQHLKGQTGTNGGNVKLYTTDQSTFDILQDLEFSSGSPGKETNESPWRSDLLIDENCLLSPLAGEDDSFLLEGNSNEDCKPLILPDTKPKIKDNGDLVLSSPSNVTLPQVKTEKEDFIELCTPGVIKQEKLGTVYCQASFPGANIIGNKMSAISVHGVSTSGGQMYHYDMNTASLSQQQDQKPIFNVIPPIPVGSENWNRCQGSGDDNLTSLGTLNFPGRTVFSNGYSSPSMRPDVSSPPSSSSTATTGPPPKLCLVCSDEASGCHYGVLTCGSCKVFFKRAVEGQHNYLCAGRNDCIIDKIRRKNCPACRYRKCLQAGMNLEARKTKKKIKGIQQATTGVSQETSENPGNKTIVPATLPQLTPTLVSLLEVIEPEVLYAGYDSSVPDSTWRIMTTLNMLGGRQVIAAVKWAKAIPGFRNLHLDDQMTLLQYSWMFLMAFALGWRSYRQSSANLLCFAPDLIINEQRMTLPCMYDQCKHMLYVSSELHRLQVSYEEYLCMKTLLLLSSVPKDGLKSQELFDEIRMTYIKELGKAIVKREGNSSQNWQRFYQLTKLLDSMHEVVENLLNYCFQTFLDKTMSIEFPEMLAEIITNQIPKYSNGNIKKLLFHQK
Chain of Pyruvate kinase (Leishmania mexicana) (Q27686 2-499 E452W): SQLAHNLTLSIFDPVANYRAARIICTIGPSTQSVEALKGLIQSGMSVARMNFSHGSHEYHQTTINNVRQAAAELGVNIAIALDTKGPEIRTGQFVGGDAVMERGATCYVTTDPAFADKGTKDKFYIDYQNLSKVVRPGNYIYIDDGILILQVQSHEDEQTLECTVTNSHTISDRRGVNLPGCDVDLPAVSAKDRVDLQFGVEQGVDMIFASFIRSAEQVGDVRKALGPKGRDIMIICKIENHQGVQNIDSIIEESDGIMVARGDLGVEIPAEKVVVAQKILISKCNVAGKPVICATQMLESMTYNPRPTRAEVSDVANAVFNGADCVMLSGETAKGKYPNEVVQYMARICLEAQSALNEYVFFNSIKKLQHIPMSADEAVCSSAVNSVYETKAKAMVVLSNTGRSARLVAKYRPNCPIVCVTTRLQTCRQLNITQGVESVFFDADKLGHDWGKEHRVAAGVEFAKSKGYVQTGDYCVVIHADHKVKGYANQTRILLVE

O=C(NCCCN1CCOCC1)C1(c2ccccc2)CCOCC1
inactive: activity change, negative = inhibition [1] 3.71% | activity change, negative = inhibition [2] -0.629% | activity, negative = inhibition [3] 5.62% | Potency [4] > 20.6 µM

CN1C[C@@H](C(=O)N[C@]2(C)O[C@]3(O)[C@H]4CCCN4C(=O)[C@H](Cc4ccccc4)N3C2=O)C[C@H]2c3cccc4[nH]cc(c34)C[C@@H]21
inactive: activity change, negative = inhibition [1] -19.9% [at 38 µM] | activity change, negative = inhibition [2] -15.6% [at 38 µM] | activity, negative = inhibition [3] -18.4% [at 38 µM] | Potency [4] > 46 µM | Potency [5] > 46 µM | Potency [6] | Potency [7] | outcome [8] | Potency [9] | Potency [10] | outcome [11] | outcome [12] | outcome [13]

Cn1c(Cn2cnc(Cl)c2Cl)nc2ccccc21
inactive: activity change, negative = inhibition [1] 2.26% | activity change, negative = inhibition [2] -0.211% | activity, negative = inhibition [3] 7.94% | Potency [4] > 20.6 µM

O=C(O)C[C@@H]1CCCc2ccccc2[C@H]1O
inactive: activity change, negative = inhibition [1] 1.66% [at 38 µM] | activity change, negative = inhibition [2] 2.27% [at 38 µM] | activity, negative = inhibition [3] -11.9% [at 38 µM] | Potency [4] > 46 µM | Potency [5] > 46 µM | Potency [6] | Potency [7] | Potency [9] | Potency [14] | Potency [15] | Potency [10] | outcome [11] | outcome [12] | outcome [13]

CN1C[C@H](C(=O)N[C@]2(C)O[C@]3(O)[C@H]4CCCN4C(=O)[C@H](Cc4ccccc4)N3C2=O)C[C@H]2c3cccc4[nH]cc(c34)C[C@@H]21
inactive: activity change, negative = inhibition [1] 1.56% | activity change, negative = inhibition [2] -6.21% | activity, negative = inhibition [3] -7.06% | Potency [4] > 20.6 µM | Potency [5] > 20.6 µM | Potency [6] | Potency [7]

CCNC(=O)[C@@H]1O[C@@H](n2cnc3c(N)nc(NCCc4ccc(CCC(=O)O)cc4)nc32)[C@H](O)[C@@H]1O
inactive: activity change, negative = inhibition [1] -2.01% [at 38 µM] | activity change, negative = inhibition [2] 4.74% [at 38 µM] | activity, negative = inhibition [3] 22.6% [at 38 µM] | Potency [4] > 46 µM | Potency [5] > 46 µM | Potency [7] | outcome [8] | Potency [16] | Potency [9] | Potency [14] | Potency [10] | outcome [11] | outcome [12] | outcome [13]

CC(=O)O[C@@H]1C[C@]2(C)[C@H](C[C@@H](O)[C@H]3[C@@]4(C)CC[C@@H](O)[C@@H](C)[C@@H]4CC[C@@]32C)/C1=C(\CCC=C(C)C)C(=O)O
inactive: activity change, negative = inhibition [1] -14.6% [at 38 µM] | activity change, negative = inhibition [2] -0.766% [at 38 µM] | activity, negative = inhibition [3] 11.2% [at 38 µM] | Potency [4] > 46 µM | Potency [5] > 46 µM | Potency [6] | Potency [7] | outcome [8] | Potency [9] | Potency [15] | Potency [10] | outcome [11] | outcome [12] | outcome [13]
